Test [1] can be described thus: qHTS assay for small molecule antagonists of retinoid X receptor alpha signaling (AID 588546; active = well fitted inhibition curve with a large enough effect in the signal ratio, with a control signal flat, not every such curve was filed as active; the % refers to the signal ratio;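 also: cells stimulated with 9-cis-retinoic acid as agonist; % is scaled to controls: 0 for no effect and ±100 for the full control effect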). The settings on record: HEK293T RXRa-UAS-bla, beta-lactamase ratio, antagonist mode; measured here: W530 green channel, cytotoxicity proxy. An outline of the steps:
(§1)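 Beta-lactamase reporter inhibition, read as CCF4 fluorescence ratio (ex 405, em 460/530 nm) after 2 h at RT. HEK293T UAS-bla cells, 2500/well, were stimulated with 9-cis-RA at 500 or 100 nM final alongside test compound for 18 h at 37 C.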
In general terms: In qHTS, concentration-response curves come from the screen itself.

The target of test [2] is Retinoic acid receptor RXR-alpha (Homo sapiens) (UniProt P19793). The description is as above. The settings on record: HEK293T RXRa-UAS-bla, beta-lactamase ratio, antagonist mode. In short, it runs like this: as §1
Retinoic acid receptor RXR-alpha (Homo sapiens), sequence (P19793 whole entry, looked up): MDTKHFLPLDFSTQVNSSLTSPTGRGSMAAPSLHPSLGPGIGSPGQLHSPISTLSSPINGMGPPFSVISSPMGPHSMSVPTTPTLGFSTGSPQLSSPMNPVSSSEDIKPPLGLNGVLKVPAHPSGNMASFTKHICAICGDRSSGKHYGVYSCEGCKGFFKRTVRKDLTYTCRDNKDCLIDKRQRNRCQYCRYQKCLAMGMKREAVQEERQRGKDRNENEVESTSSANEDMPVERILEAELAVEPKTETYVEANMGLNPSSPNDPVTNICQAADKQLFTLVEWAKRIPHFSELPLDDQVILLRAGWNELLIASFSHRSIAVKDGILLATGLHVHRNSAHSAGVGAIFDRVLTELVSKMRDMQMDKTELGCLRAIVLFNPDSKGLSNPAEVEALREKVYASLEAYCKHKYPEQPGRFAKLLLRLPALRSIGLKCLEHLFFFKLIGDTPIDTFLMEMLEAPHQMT
For test [3], the target named is Voltage-gated inwardly rectifying potassium channel KCNH2 (Homo sapiens) (UniProt Q12809). Put plainly: qHTS Assay for Small Molecule Inhibitors of the Human hERG Channel Activity (AID 588834).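 Also: top concentration of the series differs between compounds; % is scaled to controls: 0 for no effect and ±100 for the full control effect; lower thallium flux fluorescence means stronger hERG block; nearly all actives have a fitted effect of over 50% in size.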 Particulars: U2OS BacMam hERG, FluxOR thallium flux fluorescence; series mostly up to 92.2 µM. An outline of the steps: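 Kinetic FDSS fluorescence; U2OS + hERG BacMam (~100 virus particles/cell); FluxOR Tl+ flux; ~10 min cpd; AC50 (Hill).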
Voltage-gated inwardly rectifying potassium channel KCNH2 (Homo sapiens), sequence (Q12809 whole entry, looked up): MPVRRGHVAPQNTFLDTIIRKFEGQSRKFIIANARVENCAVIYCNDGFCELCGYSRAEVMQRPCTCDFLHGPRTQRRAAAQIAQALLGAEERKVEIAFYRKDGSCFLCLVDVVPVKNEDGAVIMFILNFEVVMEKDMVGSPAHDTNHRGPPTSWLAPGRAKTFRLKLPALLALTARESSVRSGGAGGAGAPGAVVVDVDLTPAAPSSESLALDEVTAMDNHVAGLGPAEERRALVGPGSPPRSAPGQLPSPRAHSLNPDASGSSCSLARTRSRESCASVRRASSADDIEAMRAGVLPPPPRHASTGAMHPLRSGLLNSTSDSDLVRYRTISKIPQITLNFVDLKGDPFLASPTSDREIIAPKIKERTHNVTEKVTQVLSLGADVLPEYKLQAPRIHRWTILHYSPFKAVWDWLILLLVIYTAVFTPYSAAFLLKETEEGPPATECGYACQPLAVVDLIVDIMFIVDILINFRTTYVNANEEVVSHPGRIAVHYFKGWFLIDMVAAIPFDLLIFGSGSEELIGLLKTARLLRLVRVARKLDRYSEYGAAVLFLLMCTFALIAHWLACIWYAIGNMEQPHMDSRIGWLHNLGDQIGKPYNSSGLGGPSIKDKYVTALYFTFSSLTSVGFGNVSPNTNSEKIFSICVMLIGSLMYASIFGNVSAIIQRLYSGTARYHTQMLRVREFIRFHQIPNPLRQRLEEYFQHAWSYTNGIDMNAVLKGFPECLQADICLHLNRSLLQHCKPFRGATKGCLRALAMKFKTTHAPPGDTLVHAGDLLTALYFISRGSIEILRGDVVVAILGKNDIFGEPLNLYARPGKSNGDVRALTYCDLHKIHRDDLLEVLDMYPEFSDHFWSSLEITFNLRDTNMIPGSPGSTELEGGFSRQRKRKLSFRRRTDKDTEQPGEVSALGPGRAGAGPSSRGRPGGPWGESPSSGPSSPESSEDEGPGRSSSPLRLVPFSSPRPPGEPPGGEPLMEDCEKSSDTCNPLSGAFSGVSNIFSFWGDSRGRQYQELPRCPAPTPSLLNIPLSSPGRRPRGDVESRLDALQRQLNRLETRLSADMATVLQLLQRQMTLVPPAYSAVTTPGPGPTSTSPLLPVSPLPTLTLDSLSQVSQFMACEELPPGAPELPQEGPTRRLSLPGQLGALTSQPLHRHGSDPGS

Test [4] can be described thus: qHTS assay for small molecule activators of the p53 signaling pathway (AID 651743; active = well fitted activation curve with a large enough effect in the signal ratio, not every such curve was filed as active; the % refers to the signal ratio; also: % of control where 0% means no effect). Particulars: HCT-116 p53RE-bla, beta-lactamase FRET ratio, 16 h; stronger effect = higher value. In short, it runs like this:
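p53RE-bla HCT-116 cells carrying a beta-lactamase reporter under p53 response elements were exposed to compounds for 16 hours at 37 C. Reporter activity read as fluorescence after 2 hours at room temperature with LiveBLAzer B/G FRET substrate.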

Test [5] deals with Tumor necrosis factor (Homo sapiens) (UniProt P01375). Nature of the test: qHTS assay to identify small molecules that stimulate Tumor Necrosis Factor-alpha (TNF-alpha) secretion (AID 651757; active = well fitted curve in the direction sought with a large enough effect in the signal ratio; the % refers to the signal ratio; also: potency is read from the fitted curve at half-maximal effect). The settings on record: Human cells, HTRF 665/615 ratio; series mostly up to 92.2 µM. An outline of the steps: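 THP-1 cells (3000/well) exposed to compounds 17 hrs at 37 C. Secreted TNF-alpha detected by HTRF with cryptate- and XL665-labeled anti-TNF-alpha antibodies after 3 hr at room temperature.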
Tumor necrosis factor (Homo sapiens), sequence (P01375 whole entry, looked up): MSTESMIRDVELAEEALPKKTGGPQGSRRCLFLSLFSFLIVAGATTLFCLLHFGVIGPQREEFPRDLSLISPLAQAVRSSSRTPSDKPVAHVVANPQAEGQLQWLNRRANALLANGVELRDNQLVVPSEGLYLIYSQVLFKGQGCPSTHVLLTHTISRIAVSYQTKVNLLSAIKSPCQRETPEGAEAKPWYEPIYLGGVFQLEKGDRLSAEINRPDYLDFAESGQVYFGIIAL

Test [6] in a line: qHTS assay for environmental chemicals that activate the Aryl hydrocarbon Receptor (AhR) signaling pathway (AID 651777). Also: nearly all actives have a fitted effect of over 15% in size. Also: potency is read from the fitted curve at half-maximal effect. As to activation: % of control where 0% means no effect. The settings on record: 1A2-DRE human hepatoma cells, luciferase, 24 h; activation: stronger effect = higher value. An outline of the steps: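 Luminescence read-out: One-Glo added for 30 min at RT after 24 hr compound treatment (37 C, 5% CO2) of human hepatoma cells expressing a DRE/CYP1A2 promoter–luciferase reporter; increased signal indicates AhR activation.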

Test [7] addresses Peroxisome proliferator-activated receptor alpha (Homo sapiens) (UniProt Q07869). Nature of the test: qHTS assay for small molecule agonists of the peroxisome proliferator-activated receptor alpha (PPARalpha) signaling pathway (AID 651778). Also: % of control where 0% means no effect. The settings on record: PathHunter PPARalpha complementation, chemiluminescence, 6 h; stronger effect = higher value. An outline of the steps: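 Enzyme-fragment complementation assay in which ligand-bound PPARalpha translocates and forms an active enzyme that generates chemiluminescence. Cells were plated overnight, exposed to compound for 6 hr at 37 C, and then given detection reagent for 60 min at room temperature.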

Test [8] in a line: qHTS assay for small molecule agonists of the antioxidant response element (ARE) signaling pathway measured by Nrf2-dependant transcriptional activity - cell viability counter screen (AID 720653; active = well fitted curve in the direction sought with a large enough effect in the repeat runs; an effect the other way counts as inactive or inconclusive; also: % is scaled to controls: 0 for no effect and ±100 for the full control effect). Particulars: ARE-bla HepG2 viability, CellTiter-Glo ATP luminescence, 16 h; stronger effect = lower value. An outline of the steps: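 ARE-bla HepG2 cells treated with compounds for 16 h at 37C; this counter screen measures viability as intracellular ATP by CellTiter-Glo luminescence after 30 min at room temperature.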

The nature of test [9]: qHTS assay for small molecule agonists of retinoid X receptor alpha signaling (AID 588544). Particulars: HEK293T RXRa-UAS-bla, beta-lactamase reporter, 18 h; 530 nm emission.
Test [10] has as its target Thyroid hormone receptor beta (Homo sapiens) (UniProt P10828). Put plainly: qHTS assay for small molecule agonists of thyroid hormone receptor beta signaling (AID 588545; calls by dose curve). The settings on record: TR-UAS-bla GripTite HEK 293, beta-lactamase ratio, agonist mode, 18 h, percent of T3 response, DMSO as zero; series mostly up to 76.7 µM. In short, it runs like this:
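In this cell-based screen, titrated compounds act on HEK 293 cells held in medium with 2% charcoal/dextran FBS, NEAA and pyruvate for 18 hrs at 37 C. Responses are expressed relative to T3 (10 nM) as 100% and basal DMSO as 0%.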

Test [11] shares this target. Nature of the test: qHTS assay for small molecule antagonists of thyroid hormone receptor beta signaling (AID 588547; active = well fitted inhibition curve with a large enough effect in the signal ratio, with a control signal flat, not every such curve was filed as active; the % refers to the signal ratio;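 also: cells stimulated with 0.4 nM T3 agonist during compound exposure; % is scaled to controls: 0 for no effect and ±100 for the full control effect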). Particulars: TR-UAS-bla HEK293, beta-lactamase ratio, antagonist mode, 18 h. An outline of the steps:
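TR-UAS-bla GripTite HEK293 cells in 2% charcoal/dextran FBS medium; compounds 0.59 nM to 92 uM with T3 at 0.4nM final, 18 h at 37 C. Beta-lactamase read by CCF4 fluorescence (460/530 nm); Hill fits gave IC50 and efficacy.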

Test [12] can be described thus: qHTS assay for small molecule agonists of the antioxidant response element (ARE) signaling pathway (AID 651741; active = well fitted activation curve with a large enough effect in the signal ratio; the % refers to the signal ratio; also: % of control where 0% means no effect). The settings on record: HepG2 ARE-bla reporter, beta-lactamase FRET ratio, 16 h; series mostly up to 96 µM. In short, it runs like this: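 CellSensor ARE-bla HepG2 cells (2,000/well) carrying ARE-driven beta-lactamase, exposed 16 h at 37 C. LiveBLAzer B/G FRET substrate added for 2 h at room temperature; fluorescence intensity read.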

Test [13] can be described thus: qHTS assay for small molecule disruptors of the mitochondrial membrane potential - 1 hr assay (AID 651754; calls by dose curve; also: % is scaled to controls: 0 for no effect and ±100 for the full control effect; nearly all actives have a fitted effect of over 35% in size). Particulars: series mostly up to 92.2 µM. An outline of the steps: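 HepG2 cells, attached overnight, were exposed to compound for 1 hr at 37C, then stained 30 min with a potentiometric dye. Ratio of red aggregate (590nm) to green monomer (535nm) fluorescence reports membrane potential; collapse shifts signal toward green.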

A short description of test [14]: qHTS assay to identify small molecules that stimulate interleukin-8 (IL-8) secretion (AID 651758; active = well fitted activation curve with a large enough effect in the signal ratio; the % refers to the signal ratio; also: 0% is about no effect). Particulars: HTRF ratio (665/615); series mostly up to 92.2 µM. An outline of the steps: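 THP-1 cells (2000/well) exposed to compound 16 h at 37 C; secreted IL-8 then detected by HTRF with cryptate- and XL665-labelled anti-IL-8 antibody pair after 1-3 h at room temperature.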

In test [15] the target is Nuclear receptor ROR-gamma (Homo sapiens) (UniProt P51449). Put plainly: qHTS assay for small molecule antagonists of the retinoid-related orphan receptor gamma (ROR-gamma) signaling pathway (AID 651802).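 Also: luciferase reporter luminescence driven by ROR response element; % is scaled to controls: 0 for no effect and ±100 for the full control effect; nearly all actives have a fitted effect of over 60% in size.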 The settings on record: ROR-gamma antagonist cell reporter assay; series mostly up to 92.2 µM. An outline of the steps:
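CHO cells with TET-inducible ROR-gamma and RORE-luciferase reporter, dosed then doxycycline-induced. After 16 h at 37C, One-Glo luminescence read; decreased signal indicates antagonism.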

Test [16] can be described thus: qHTS assay for small molecule agonists of the antioxidant response element (ARE) signaling pathway measured by Nrf2-dependant transcriptional activity (AID 720636; active = well fitted curve in the direction sought with a large enough effect in the repeat runs; an effect the other way counts as inactive or inconclusive; also: % of control where 0% means no effect). Particulars: ARE-luc HepG2, Nrf2 luciferase reporter, 16 h; series mostly up to 92.4 µM. In short, it runs like this:
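HepG2 ARE-luc reporter line, 1% dialyzed FBS; 6 hr attachment at 37 C, compound pinned in, 16 hr at 37 C/5% CO2; ONE-Glo, 30 min RT, luminescence read.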

Test [17] can be described thus: qHTS assay for small molecule antagonists of the retinoid-related orphan receptor gamma (ROR-gamma) signaling pathway - cell viability counter screen (AID 720652; active = well fitted curve in the direction sought with a large enough effect in the repeat runs; an effect the other way counts as inactive or inconclusive;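 also: compound exposure lasted 16 hr before ATP read; % is scaled to controls: 0 for no effect and ±100 for the full control effect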). Particulars: RORgamma reporter cell line viability counter screen; series mostly up to 92.2 µM. An outline of the steps: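 CHO cells carrying TET-inducible ROR and RORE-luciferase reporter, plated 5 hr, then dosed with compound plus doxycycline. After 16 hr at 37 C, viability read as intracellular ATP by CellTiter-Glo luminescence.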

A short description of test [18]: qHTS assay for small molecule activators of the nuclear factor-kappa B (NF-kB) signaling pathway (AID 651749; active = well fitted activation curve with a large enough effect in the signal ratio; the % refers to the signal ratio; also: % of control where 0% means no effect). The settings on record: NF-kB-bla ME-180 cells, beta-lactamase FRET ratio, 16 h; stronger effect = higher value. An outline of the steps: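 NF-kB-bla ME-180 cells carrying a beta-lactamase reporter under an NF-kB response element, 2,000 cells/well, exposed to compound for 16 hr at 37C; FRET-based beta-lactamase fluorescence read-out of pathway activation.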

Each structure is given as a SMILES string. Results filed as inconclusive are left out. The source made the active and inactive calls. Unless noted, calls follow the shape of the dose curve; as a rule, active = well fitted curve in the direction sought with a large enough effect; inconclusive = small, poorly fitted or top-dose-only effect, or another doubt; inactive = no such curve, though single readings can be large; an effect the other way counts as inactive or inconclusive.

Thyroid hormone receptor beta (Homo sapiens), sequence (P10828 whole entry, looked up): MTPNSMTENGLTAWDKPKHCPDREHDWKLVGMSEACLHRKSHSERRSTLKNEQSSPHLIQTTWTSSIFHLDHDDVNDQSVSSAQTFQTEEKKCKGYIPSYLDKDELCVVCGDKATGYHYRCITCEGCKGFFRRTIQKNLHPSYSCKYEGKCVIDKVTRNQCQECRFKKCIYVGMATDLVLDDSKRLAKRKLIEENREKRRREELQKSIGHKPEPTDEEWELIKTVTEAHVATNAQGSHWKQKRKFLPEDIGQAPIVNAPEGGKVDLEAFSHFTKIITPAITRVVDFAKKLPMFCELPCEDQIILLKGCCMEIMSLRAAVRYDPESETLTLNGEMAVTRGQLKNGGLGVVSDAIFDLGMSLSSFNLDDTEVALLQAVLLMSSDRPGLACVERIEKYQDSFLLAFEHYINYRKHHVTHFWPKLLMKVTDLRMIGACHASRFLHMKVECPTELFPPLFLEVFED
Peroxisome proliferator-activated receptor alpha (Homo sapiens), sequence (Q07869 whole entry, looked up, the tested form may be a part): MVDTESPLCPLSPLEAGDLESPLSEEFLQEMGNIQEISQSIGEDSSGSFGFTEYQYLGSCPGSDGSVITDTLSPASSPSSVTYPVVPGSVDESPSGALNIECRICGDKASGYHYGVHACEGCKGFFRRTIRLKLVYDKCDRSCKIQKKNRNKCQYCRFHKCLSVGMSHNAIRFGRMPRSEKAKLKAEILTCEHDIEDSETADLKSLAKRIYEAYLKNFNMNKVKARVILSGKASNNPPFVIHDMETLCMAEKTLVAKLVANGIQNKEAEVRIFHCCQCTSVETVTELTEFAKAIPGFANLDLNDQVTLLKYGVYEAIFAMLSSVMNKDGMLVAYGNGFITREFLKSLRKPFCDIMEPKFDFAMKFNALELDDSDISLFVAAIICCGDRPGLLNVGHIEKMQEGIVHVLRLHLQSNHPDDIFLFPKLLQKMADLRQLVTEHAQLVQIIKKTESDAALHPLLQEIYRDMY
Nuclear receptor ROR-gamma (Homo sapiens), sequence (P51449 whole entry, looked up): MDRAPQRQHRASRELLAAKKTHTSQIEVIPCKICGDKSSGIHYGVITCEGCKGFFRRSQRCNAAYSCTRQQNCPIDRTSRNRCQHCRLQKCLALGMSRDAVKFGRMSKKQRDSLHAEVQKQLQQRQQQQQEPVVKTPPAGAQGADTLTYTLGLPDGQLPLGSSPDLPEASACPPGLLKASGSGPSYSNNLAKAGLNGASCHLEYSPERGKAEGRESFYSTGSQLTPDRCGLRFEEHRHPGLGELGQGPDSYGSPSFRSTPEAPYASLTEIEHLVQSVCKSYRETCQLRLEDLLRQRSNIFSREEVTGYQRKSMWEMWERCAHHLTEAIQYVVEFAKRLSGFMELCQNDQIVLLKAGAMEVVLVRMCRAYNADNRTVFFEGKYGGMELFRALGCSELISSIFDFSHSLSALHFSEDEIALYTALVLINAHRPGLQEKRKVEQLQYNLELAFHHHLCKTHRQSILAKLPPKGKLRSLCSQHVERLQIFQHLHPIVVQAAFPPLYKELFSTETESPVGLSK

Turning to `Cc1ccc2nc(-c3ccc(N)cc3)sc2c1S(=O)(=O)O`, the max response in test [1] was -1.52%; in [2], 30.6% (inactive); in [7], 2.42% (inactive); in [8] it was -24.5% (inactive). Further, the Potency result in test [3] is “inactive”. Besides, the activation in test [4] was 18.6% (inactive). In addition, the values for the Potency in test [5] and in test [6] were 8.41 µM (active) and 39.8 µM (active), respectively.

Regarding `Cc1ccc2cccnc2c1`, the max response was 5.51% in test [9]; 6% in test [1]; 0.426% (inactive) in test [2]; -8.31% (inactive) in test [7]; 0.459% (inactive) in test [8]. The outcome in test [10] and in test [16] was inactive. Further, the activity change % (negative = inhibition) in [11] is 17% (inactive). Also, the Potency entry in test [12], in [13], in test [5], in [14], in test [15] and in test [17] was “inactive” throughout. The activation in test [6] was 0.306% (inactive).

As to `CC(N)CN` (stereo unspecified), the max response in [9] was -2.32%; in test [1] it was -2.44%; in test [2] it was 12.6% (inactive); in [7] it was -3.51% (inactive). For the same compound, in test [10], the outcome was inactive. In addition, the Potency entry in test [3], in test [12], in [5], in [14] and in test [17] was “inactive” in each case. Further, the activation in [4] was -0.238% (inactive); in [18], 0.0382% (inactive); in test [6], -0.27% (inactive).

For the origin of these results see PubChem BioAssay (NCATS).
